The values that follow come from PubChem BioAssay (NCI).

Experiment in all cases: NCI-60 one-dose screen, 48 h (100 = growth as untreated, 0 = no growth, -100 = all killed)
Holding throughout (settings): 10 µM unless noted

Test [1] concerns SK-MEL-2 melanoma.
Test [2] relates to EKVX NSCLC.
In test [3] the test system is SN12C renal.
Test [4] deals with UO-31 renal.
Test [5] has as its system TK-10 renal.
Test [6] concerns ACHN renal.
Test [7] relates to CAKI-1 renal.
The subject of test [8] is A498 renal.
The test system of test [9] is CCRF-CEM leukemia.
Test [10] deals with MOLT-4 leukemia.
Test [11] relates to SR leukemia.
Test [12] relates to RPMI-8226 leukemia.
Test [13] has as its system OVCAR-8 ovarian.
Test [14] deals with OVCAR-5 ovarian.
For test [15], the system named is OVCAR-4 ovarian.
The subject of test [16] is SK-OV-3 ovarian.
Test [17] concerns IGROV1 ovarian.
Test [18] concerns OVCAR-3 ovarian.
Test [19] has as its system HS 578T breast.
Test [20] relates to NCI/ADR-RES ovarian.

Compounds without any hit were thinned out: in the full panel of roughly 83,000, 20% have a hit.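 Values shown are percent growth following 48 h exposure of cells in 96-well plates to a single concentration of compound; below 10 was considered active.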 Unmarked numbers belong to inactive results. Calls of active or inactive are those of the source.

For the molecule `CC1CCN(CCCCCOc2ccc3oc4ccc(Cl)cc4c(=O)c3c2)CC1`, the growth was 88.1% in test [1]; 75.1% in test [2]; 70.9% in test [3]; 63.1% in test [4]; 75.7% in test [5]; 93.8% in test [6]. Further, the growth in test [7] is 80.3%; in [8], 78.7%; in test [9], 40.4%; in [10], 26.6%; in test [11] it was 14.9%; in test [12] it was 35.4%. Also, the growth was 59.7% in [13]; 72.9% in [14]; 77.3% in [15]; 84.3% in test [16]; 70.4% in [17]; 74.6% in test [18]. The figures for the growth in [19] and in test [20] were 86.5% and 71.6%, respectively.
For `O=C1/C(=C/c2cc(F)cc(F)c2)Cc2cc(F)cc(F)c21`, the growth in [1] was 93.7%; in test [2], 88%; in [3], 106%; in test [4], 70.9%; in [5] it was 102%; in test [6], 92.7%. In addition, the growth in [7] is 77.6%; in test [8], 90.2%; in test [9] it was 110%; in test [10] it was 87.3%; in [11] it was 62.8%; in [12], 94.1%. The growth in test [13] is 111%; in test [14] it was 96.6%; in [15], 110%; in test [16] it was 111%; in test [17], 93.2%; in test [18] it was 94.9%. The growth in [19] was 90.5%; in test [20], 98.2%.
In the case of `COc1cc(C2CC(=O)Nc3c2cnn3C)cc(OC)c1OC` (configuration not stated), the growth is 113% in [1]; 119% in [2]; 114% in test [3]; 90.7% in [4]; 117% in [5]; 108% in [6]. Also, the growth in test [7] is 106%; in [8], 113%; in [9] it was 114%; in test [10], 102%; in test [11] it was 103%; in test [12] it was 112%. For the same molecule, the growth in test [13] is 103%; in test [14], 109%; in test [15], 113%; in test [16], 95.1%; in [17] it was 108%; in test [18], 106%. Moreover, the growth was 111% in test [19] and 105% in test [20].
As for `COc1ccc(C2c3cccn3-c3ccccc3N2C(C)=O)cc1` (configuration not stated), the growth in test [1] was 117%; in test [2], 85.9%; in [3] it was 99.8%; in test [4], 70.6%; in test [5] it was 103%; in [6], 99%. Moreover, the growth is 84.2% in test [7]; 86% in test [8]; 88.3% in test [9]; 1.08% (active) in [10]; 74% in test [11]; 85.5% in test [12]. The growth was 125% in [13]; 99.3% in test [14]; 126% in test [15]; 101% in test [16]; 74.3% in [17]; 95.3% in [18]. Also, in test [20], the growth was 91.2%.
For `CCc1onc(-c2ccc(OC)cc2)c1-c1ccccc1OCCN(CC)CC`, the growth is 94.9% in test [1]; 85.2% in test [2]; 91.4% in test [3]; 56.8% in test [4]; 92.2% in test [5]; 92.9% in test [6]. The growth in test [7] was 82.4%; in test [8], 63.3%; in test [9], 75.6%; in test [10], 87.2%; in test [11] it was 66.5%; in test [12], 91.3%. For the same molecule, the growth in test [13] is 96.3%; in [14], 91.5%; in test [15] it was 90.8%; in test [16], 101%; in [17], 83.3%; in test [18], 96.8%. The growth in [19] was 89.6%; in test [20], 75.2%.
Turning to `CCN1C(=O)/C(=C/N2N=C(c3ccc(Cl)cc3)CC2c2ccc(OC)cc2)SC1=S` (configuration not stated), the growth in [1] is 84.4%; in test [2], 93.6%; in test [3], 86.2%; in [4], 71.1%; in test [5], 102%; in [6], 94.1%. The growth was 91.6% in test [7]; 64.4% in [8]; 100% in test [9]; 73.4% in test [10]; 84.2% in test [11]; 101% in test [12]. Also, the growth in [13] is 93.1%; in [14], 101%; in test [15], 84.4%; in test [16], 87.4%; in [17] it was 84.3%; in test [18], 104%. The results for the growth in test [19] and in test [20] were 95.2% and 96.8%, respectively.
For the molecule `CCCCCCCC/C=C\CCCCCCCC(=O)OCCCCCC`, the growth in test [1] was 123%; in [2] it was 84.9%; in [3], 111%; in test [4] it was 91.8%; in [5], 112%; in test [6], 107%. In addition, the growth in test [7] is 96%; in test [8], 70.5%; in [9], 98.8%; in test [10], 104%; in [11] it was 105%; in test [12], 104%. Besides, the growth is 100% in [13]; 117% in [14]; 113% in test [15]; 99.3% in test [16]; 108% in [17]; 105% in [19].
As for `N/C(=N\OC(=O)c1ccccc1)C(C(=O)NOC(=O)c1ccccc1)C1CCCCC1` (configuration not stated), the growth in [1] was 121%; in test [2] it was 66.8%; in test [3] it was 89.1%; in test [4], -50.5% (active); in test [5], 92.6%; in test [6], 25.6%. The growth was -55.3% (active) in test [7]; 86.2% in [8]; 30% in test [9]; 55.9% in [10]; 4.57% (active) in test [11]; 41.5% in test [12]. The growth in [13] is 65.8%; in test [14], 92.2%; in test [15] it was 72.8%; in test [16], 108%; in [17] it was -56.2% (active); in [18], 66.9%. Further, the growth in test [19] is 26.7%; in [20] it was 45.2%.
